This is a sample that favours compounds with a hit; in the whole collection about 5.2% have one here.
GRIN3A LBD mod: binders of NR3A ligand-binding domain, primary screen, biophysical, differential scanning fluorimetry, uHTS; 2.5% of 340,000 active; Tm shift relative to glycine control, % at 25 µM; NR3A LBD differential scanning fluorimetry, Tm shift; 0% = protein alone, 100% = glycine-bound protein; Glutamate receptor ionotropic, NMDA 3A (GRIN3A) ligand-binding domain;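 active = melting temperature shift of at least 10% of the positive control shift, at one fixed dose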
Vif inh: HIV Vif self-association inhibitors, primary screen, imaging, HEK293T, single point; HEK293T cells, Vif self-association by quenched fluorescence, 24 h; inhibition, % at 7.49 µM; AID 602346, 2012; 0.35% of 340,000 active; in the data active = inhibition above about 50%, passing the limit was not always enough; inconclusive = no clear call, values can overlap the other calls; inactive = below about 31%
SMARCA2 act: SMARCA2 (BRM) function activators, primary screen, cell-based, luminescence, high throughput. AID 652017, 2013. 1% of 370,000 active. activation, % at 9.1 µM. MG213 cells, MMTV-luciferase reporter, dexamethasone, overnight; in the data active = activation above about 7.8%
NadD block: inhibitors of S. aureus NadD, primary screen, biochemical, colorimetric, uHTS | inhibition, % at 20 µM | AID 602399, 2012 | purified NadD enzyme, colorimetric absorbance read-out | 0.78% of 360,000 active | Nicotinate-nucleotide adenylyltransferase NadD (Staphylococcus aureus N315); in the data active = inhibition above about 26%
esBAF inh: Bmi1 luciferase reporter increase in mESCs, primary screen, esBAF inhibitor project, mouse ES cells, Bmi1 luciferase knock-in, single point | 24 h; 100% = twice the neutral-well signal | reporter increase, % at 12.5 µM | 2% of 350,000 active | AID 602393, 2012; in the data active = activation above about 40%; inconclusive = no clear call, values can overlap the other calls;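 note: a rise in the Bmi1 reporter signal indicates esBAF inhibition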
SKN-1 inh: suppressors of acrylamide-induced Pgst-4::GFP reporter in worms, primary screen, SKN-1 inhibitor project, whole organism, uHTS, GFP/RFP fluorescence ratio, strain VP596 | C. elegans VP596 Pgst-4::GFP/RFP ratio, 24 h | inhibition, % at 21.8 µM | 0.49% of 360,000 active;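 active = interference check ratio from 0.5 to 1.5 plus GFP to RFP signal ratio inhibition reaching or exceeding a fixed threshold, cut at about 30% in these data, passing the limit was not always enough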
Of the large screens only hits and unclear results are named; the others gave an inactive call; ! = not confirmed by another sample.

C/C(=C\c1ccc(N(C)C)cc1)[N+](=O)[O-]	SKN-1 inh 42.4
Cc1ccc(-n2c(=S)[nH]c3ccccc3c2=O)cc1F	esBAF inh 61.4 (no result: GRIN3A LBD mod, Vif inh)
CNC(=O)Oc1ccc(-c2cn3cc(C)ccc3n2)cc1	GRIN3A LBD mod 23.9 (no result: esBAF inh)
Cc1ccsc1/C=C1\C(=O)NC(=S)N(C)C1=O	SKN-1 inh 40.1
O=[N+]([O-])c1ccc(Nc2ccccc2)cc1	SKN-1 inh 51.0
C=C(C)C(Cc1c(OC)ccc(C(=O)/C=C/c2ccc(O)cc2)c1O)OO (centres undefined)	GRIN3A LBD mod 23.8, esBAF inh inconclusive
CCn1c(O)c(C=Nc2ccc(S(N)(=O)=O)cc2)c(=O)n(CC)c1=S	none (no result: esBAF inh)
COCCCn1c(N)c(C(=O)OCCOC)c2nc3ccccc3nc21	none
NNCc1ccccc1	esBAF inh 49.1!
Fc1ccc(CNCCc2ccccc2)cc1	none (no result: esBAF inh)
COc1ccc2c(c1OC)C(=O)OC2c1c(O)n(Cc2ccc(F)cc2)c(=O)[nH]c1=O (centres undefined)	GRIN3A LBD mod 12.1
CNC(=O)Oc1cccc(-c2cn3cc(Cl)ccc3n2)c1	none (no result: Vif inh, esBAF inh)
O=C(C1CC(c2ccc(Cl)c(Cl)c2)=NO1)N1CCC2(CC1)OCCO2 (centres undefined)	esBAF inh 80.4
O=c1[nH]c(=O)n(Cc2ccc(F)cc2)c(O)c1C=NCc1cccnc1	none
Clc1ccc(C(c2ccc(Cl)cc2)n2cc[n+](CC(OCc3ccc(Cl)cc3Cl)c3ccc(Cl)cc3Cl)c2)cc1 (centres undefined)	NadD block 80.1
CN1C(=O)C(=Cc2cn(CC(=O)N3CCCCC3)c3ccccc23)C(=O)N(C)C1=O	SKN-1 inh 40.9 (no result: SMARCA2 act)
COC(=O)[C@H]1[C@H](CO)[C@H]2Cn3c(ccc(C4=CCCC4)c3=O)[C@@H]1N2Cc1ccccn1	none (no result: GRIN3A LBD mod, Vif inh, SMARCA2 act, NadD block, SKN-1 inh)
O=[N+]([O-])c1cc(O)c(O)c([N+](=O)[O-])c1	none
N#Cc1ccc(-c2ccc([C@@H]3[C@H](CO)N4CCCCN(C(=O)Cc5ccccc5)C[C@@H]34)cc2)cc1	none (no result: GRIN3A LBD mod, Vif inh, SMARCA2 act, NadD block, SKN-1 inh)
CCOC(=O)c1ccccc1N	none
CCn1c(O)c(C=Nc2ccc(S(N)(=O)=O)cc2)c(=O)[nH]c1=S	SKN-1 inh 38.3 (no result: esBAF inh)
OCCNc1c2c(nc3ccccc13)CCCC2	GRIN3A LBD mod 11.7
O=[N+]([O-])c1ccc(O)c([N+](=O)[O-])c1	GRIN3A LBD mod 18.2
Oc1c(Br)cc(Br)cc1Br	none
CCn1c(=O)cc(OCC(=O)N2CCN(Cc3ccc4c(c3)OCO4)CC2)c2ccccc21	Vif inh 67.1
COC(=O)[C@@H]1[C@@H](CO)[C@@H]2Cn3c(ccc(-c4cccc(OC)c4)c3=O)[C@H]1N2CC1CC1	none (no result: GRIN3A LBD mod, Vif inh, SMARCA2 act, NadD block, SKN-1 inh)
Cc1cccc(-n2c(O)c(C=Nc3ccc(S(N)(=O)=O)cc3)c(=O)[nH]c2=O)c1	none (no result: esBAF inh)
CN(C)c1ccc(C=C2C(=O)NC(=O)NC2=O)cc1	none
COC(=O)[C@H]1[C@H](CO)[C@H]2Cn3c(ccc(-c4ccccc4)c3=O)[C@@H]1N2C(=O)c1ccccc1F	none (no result: GRIN3A LBD mod, Vif inh, SMARCA2 act, NadD block, SKN-1 inh)
COc1ccc2c(c1)NP(=S)(c1ccccc1)N2C (centres undefined)	SKN-1 inh 54.3
COc1ccc(-n2c(CN3CCOCC3)nc3ccccc3c2=O)c(OC)c1	none
CN1C(=O)/C(=C\c2ccc(N3CCCCC3)o2)C(=O)NC1=S	SKN-1 inh 33.4
Cc1cc(/C=C2\C(=O)NC(=O)N(c3ccc(Cl)cc3)C2=O)c(C)n1-c1sc2c(c1C#N)CCCC2	NadD block 46.7 (no result: esBAF inh)
Cc1cccc(S(=O)(=O)N2[C@@H]3c4ccc(-c5ccc(F)cc5)c(=O)n4C[C@H]2[C@H](CO)[C@H]3C(=O)O)c1	none (no result: GRIN3A LBD mod, Vif inh, SMARCA2 act, NadD block, SKN-1 inh)
O=C1NC(=S)N(C2CC2)C(=O)/C1=C/c1ccc2c(c1)CCN2CCCCl	SKN-1 inh 40.7
COC(=O)[C@@H]1[C@@H](CO)[C@@H]2Cn3c(ccc(C4=CCCC4)c3=O)[C@H]1N2CC1CCCCC1	none (no result: GRIN3A LBD mod, Vif inh, SMARCA2 act, NadD block, SKN-1 inh)
CCOC(=O)c1c(-n2c(C)cc(/C=C3\C(=O)NC(=O)N(C)C3=O)c2C)sc2c1CCCC2	none
C1=C(CCNCc2ccccc2)CCCC1	GRIN3A LBD mod 11.2
CCOC(=O)c1c(N)n(CCCOC(=O)c2ccco2)c2nc3ccccc3nc12	SKN-1 inh 35.0
COC(=O)[C@H]1[C@H](CO)[C@H]2Cn3c(ccc(-c4cccc(OC)c4)c3=O)[C@@H]1N2C(=O)c1cnccn1	none (no result: GRIN3A LBD mod, Vif inh, SMARCA2 act, NadD block, SKN-1 inh)
CCn1c(C)c(C(=O)Nc2ccc(OC)cc2)c2cc(OC)ccc21	esBAF inh 50.9
COc1cccc(-c2sc3ccccc3c2-c2ccc(OCCN3CCOCC3)cc2)c1	GRIN3A LBD mod 14.8, Vif inh inconclusive
O=C(C1CC(c2ccc(F)cc2)=NO1)N1CCC2(CC1)OCCO2 (centres undefined)	none (no result: esBAF inh)
COC(=O)[C@@H]1[C@@H](CO)[C@@H]2Cn3c(ccc(-c4ccccc4F)c3=O)[C@H]1N2C(=O)C1CCC1	none (no result: GRIN3A LBD mod, Vif inh, SMARCA2 act, NadD block, SKN-1 inh)
Nc1ccccc1C(=O)OCc1ccc([N+](=O)[O-])cc1	esBAF inh 57.4
C[C@H]1CN([C@@H](C)CO)C(=O)CCCn2cc(nn2)CO[C@H]1CN(C)C(=O)Oc1cccc2ccccc12	none (no result: GRIN3A LBD mod, Vif inh, SMARCA2 act, NadD block, SKN-1 inh)
O=C(O)[C@H]1[C@H](CO)[C@H]2Cn3c(ccc(C4=CCCC4)c3=O)[C@@H]1N2C(=O)Cc1ccccn1	none (no result: GRIN3A LBD mod, Vif inh, SMARCA2 act, NadD block, SKN-1 inh)
COC(=O)[C@H]1[C@H](CO)[C@H]2Cn3c(ccc(-c4ccccc4)c3=O)[C@@H]1N2CC1CC1	none (no result: GRIN3A LBD mod, Vif inh, SMARCA2 act, NadD block, SKN-1 inh)
CC(C)=CCc1c(O)cc2c(c1O)C(=O)CC(c1ccc(O)cc1)O2 (centres undefined)	GRIN3A LBD mod 26.3
COC(=O)[C@@H]1[C@@H](CO)[C@@H]2Cn3c(ccc(-c4ccc(F)cc4)c3=O)[C@H]1N2Cc1ccccc1	none (no result: GRIN3A LBD mod, Vif inh, SMARCA2 act, NadD block, SKN-1 inh)
N#Cc1ccc(-c2ccc([C@@H]3[C@H]4CN(C(=O)Cc5ccccc5)CCCCN4[C@H]3CO)cc2)cc1	none (no result: GRIN3A LBD mod, Vif inh, SMARCA2 act, NadD block, SKN-1 inh)
NS(=O)(=O)c1ccc(N=Cc2c(O)n(C3CCCCC3)c(=O)n(C3CCCCC3)c2=O)cc1	GRIN3A LBD mod 13.5
CN(C)c1ccc(/C=C/[N+](=O)[O-])cc1	SKN-1 inh 39.9 (no result: esBAF inh)
CC(C)(C)n1c(O)c(C=Nc2ccc3c(c2)CCC3)c(=O)[nH]c1=O	SKN-1 inh 26.7
Clc1ccc(COC(Cn2ccnc2)c2ccc(Cl)cc2Cl)cc1 (centres undefined)	none
CCN1C(=O)/C(=C/c2ccc3c(c2)CCN3CCCCl)C(=O)NC1=S	NadD block 31.2
Oc1c(Br)c(Br)c(Br)c(Br)c1Br	GRIN3A LBD mod 32.2 (no result: SMARCA2 act)

High-throughput results: PubChem BioAssay, several laboratories
